This is one part of a sample in which hits are shown more often than they occur.
MLL CXXC-DNA inh = MLL CXXC-DNA interaction inhibition | AID 2662 | Potency, µM (highest dose often 115 µM), for the others: at the highest dose activity change, negative = inhibition, actives largely listed as inhibitors | 290,000 tested, 0.037% active | Q03164 | MLL-CXXC / FITC-HOXA9 DNA fluorescence polarization; active = well fitted inhibition curve with a large enough effect in the polarisation, with a control signal flat, not every such curve was filed as active; inconclusive = small, poorly fitted or top-dose-only effect, or effect the other way, or a change in a side signal; inactive = no such curve, though single readings can be large or run the other way; the % refers to the polarisation; note: potency is the fitted concentration of half-maximal effect
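Purified MLL-CXXC (added from a 7 uM solution) was preincubated 5 min at ambient with pinned compounds in 50 mM Tris-HCl pH 7.5, 50 mM NaCl, 1 mM DTT, 0.05% BSA. Fluorescein-labeled HOX-A9 DNA (50 nM solution) followed, 30 min, then polarization read.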
Menin MLL FP FL = inhibitors of human menin-MLL interaction, wild-type MLL peptide; Fluorescence polarization, fluorescein-MLL peptide displacement from menin; FP activity change, % at 61.4 µM; 290,000 tested, under 10 active; AID 1766; active = well fitted curve in the direction sought with a large enough effect in the polarisation, not every such curve was filed as active; inconclusive = small, poorly fitted or top-dose-only effect, or effect the other way, or a change in a side signal; inactive = no such curve, though single readings can be large or run the other way; the % refers to the polarisation; note: % of control where 0% means no effect
Menin MLL FP TR = menin-MLL binding inhibition, Texas Red mutant peptide | Menin + Texas Red MLL mutant peptide, fluorescence polarization | 270,000 tested, 0.23% active | Potency, µM (highest dose often 61.6 µM), without a hit: at the top dose FP activity change, negative = inhibition, hits mostly inhibitors; active = well fitted inhibition curve with a large enough effect in the polarisation, with a control signal flat, not every such curve was filed as active; inconclusive = small, poorly fitted or top-dose-only effect, or effect the other way, or a change in a side signal; inactive = no such curve, though single readings can be large or run the other way; the % refers to the polarisation; note: potency is the fitted concentration of half-maximal effect; % of control where 0% means no effect
p53 reactivator = mutant p53 re-activation in reporter cells. Potency, µM (highest dose often 92.2 µM), inactives show top-dose activity change, positive = activation, most hits filed as activators. 320,000 tested, 0.063% active. H1299 p53-A138V BP100-luciferase reporter, luminescence, 24 h; active = well fitted activation curve with a large enough effect; inconclusive = small, poorly fitted or top-dose-only effect; inactive = no such curve, though single readings can be large or run the other way; note: potency is the fitted concentration of half-maximal effect; % of control where 0% means no effect; nearly all actives have a fitted effect of over 45% in size
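p53-null H1299 cells stably carrying temperature-sensitive p53-A138V and a BP100-luciferase reporter were pinned with compounds (4-point, 1:5 series) and held 24 hrs at 37 deg C. Luminescence was read 10 min after detection reagent.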
ClpP mod = qHTS Assay for Activators of ClpP. Potency, µM (doses to about 57.5 µM), for the others: at the highest dose activity change, negative = active. ATP-dependent Clp protease proteolytic subunit (Bacillus subtilis (strain 168)), P80244. AID 651965, 2013. purified B. subtilis ClpP, FRET peptide cleavage, 20 min. 340,000 tested, 1.9% active; active = well fitted falling curve with a large enough effect; inconclusive = small, poorly fitted or top-dose-only effect; inactive = no such curve, though single readings can be large or run the other way; note: potency is the fitted concentration of half-maximal effect; the source files actives as falling curves though it sought activators and does not explain the sign; nearly all actives have a fitted effect of over 65% in size
Target sequence (P80244 whole entry, looked up): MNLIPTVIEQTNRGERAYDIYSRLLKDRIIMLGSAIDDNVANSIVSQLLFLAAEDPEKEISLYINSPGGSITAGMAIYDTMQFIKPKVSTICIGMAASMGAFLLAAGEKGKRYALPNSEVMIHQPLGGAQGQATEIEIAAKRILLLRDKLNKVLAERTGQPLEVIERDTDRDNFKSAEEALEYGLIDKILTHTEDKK
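FRET quenching reversal measured ClpP activation: 10 microg/mL B. subtilis ClpP at pH 8 with the FRET-FV decapeptide, read at 430 nm after 320 nm excitation. The 20-min minus 0-min signal was scaled between DMSO/no-enzyme wells and ADEP (5.8 microM final).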
Active calls of the source: *; ? = inconclusive; . = no result given; ! = not confirmed by another sample; [ ] = remark or other dose.

SMILES | MLL CXXC-DNA inh | Menin MLL FP FL | Menin MLL FP TR | p53 reactivator | ClpP mod
CCCn1c(=O)c(Cc2ccccc2)c(O)c2ccccc21 | -5% | 2 | -11% | -2% | 28µM*
COc1ccc(CCn2c(N)c(C(=O)NCc3ccco3)c3nc4ccccc4nc32)cc1 | 4% | 7 | ? | -8% | 32µM*
COc1ccc(CNC(=O)c2cc3c(=O)n(Cc4cccs4)ccc3nc2C)cc1 | . | . | . | . | 14µM*
N#Cc1nc(-c2ccc(F)cc2)oc1NCc1ccccc1 | -3% | 1 | -16% | 12% | 5%
CCOc1ccc2oc(C(=O)OCC(=O)N3CC(C)OC(C)C3)c(C)c2c1 (stereo not given) | . | . | . | 0% | 4%
CC(C)CNc1ncnc2oc(-c3ccco3)c(-c3ccco3)c12 | . | . | . | . | 4%
Cc1ccc(/C=c2\sc3nc(-c4cccnc4)nn3c2=O)cc1 | ? | ? | ? | 9% | 14µM*
COc1cccc2c(=O)c(C(=O)O)c[nH]c12 | 10% | 1 | -1% | -4% | 22µM*
CCCn1c(=O)[nH]c(=O)c2c1nc(-c1ccccc1OC(F)F)n2CCOC | -7% | 4 | -1% | -3% | 25µM*
COc1ccc(-c2cn3cccnc3n2)cc1NC(=O)CC(C)C | 6% | 3 | ? | 0% | 28µM*
Cc1cc(CC(C)C)n(-c2nc3ccccc3c(=O)n2OCC(=O)N(C)C)n1 | -1% | 5 | -3% | ? | -3%
Cc1cccc(NC(=O)c2cc(-c3ccco3)nc3ccccc23)n1 | 3% | 0 | 11% | 13% | 22µM*
COc1ccc2c(c1)NC(c1cccnc1)=NC(c1ccc(F)cc1)=N2 | . | . | . | . | 0%
CC(C)(C)c1nc2c(C#N)c(-c3ccc(Cl)cc3)ccn2n1 | -9% | 0 | 3% | 29% | 28µM*
c1ccc2c(c1)NC(c1ccncc1)n1c-2nc2ccccc21 (stereo not given) | 0% | 3 | -2% | 5% | 28µM*
COc1cccc(N(C(=O)Cn2nnc3ccccc32)C(C(=O)NCc2ccco2)c2cccnc2)c1 (stereo not given) | 5% | 5 | 1% | -1% | 35µM*
CCOCCCn1c(=NC(=O)c2cccnc2)c(C(=O)OCC)cc2c(=O)n3ccccc3nc21 | 1% | 1 | -1% | -17% | 20µM*!
O=C(Nc1ccc(Cl)cc1)OCCN1CCN(Cc2ccccc2)CCC1=O | . | -2 | -1% | . | .
CN(C)c1ccc(/C=C2\C(Cl)=Cc3ccccc32)cc1 | . | . | . | . | 0%
CC(=O)Nc1nonc1-c1nc2ccccc2n1CC1CC1 | 8% | 4 | -28% | 0% | ?
COc1cccc2c1CCCC2CCCN1CCN(C2CCCCC2)CC1 (stereo not given) | . | 0 | -26% | . | .
COCC(=O)N(Cc1cc2cc(OC)ccc2[nH]c1=O)c1ccccc1OC | 8% | 4 | -8% | 3% | 28µM*
O=[N+]([O-])c1ccc(Cl)c(S(=O)(=O)/N=C(/Sc2ccc(Br)cc2)c2ccccc2)c1 | . | . | . | . | 0%
Cc1ccc(CNC(=O)c2ccc(Cn3c(SCc4ccc(F)cc4)nc4cccnc43)cc2)o1 | . | . | . | . | 28µM*
CCCCCCNc1ccc(/C=C/c2ccnc3ccccc23)cc1 | . | . | . | . | -2%
SMILES | MLL CXXC-DNA inh | Menin MLL FP FL | Menin MLL FP TR | p53 reactivator | ClpP mod
O=C1CCCN1CCC(=O)N1CCCC(CO)(Cc2ccccc2)C1 (stereo not given) | 42% | 1 | -1% | 28µM* | -1%
C=CCn1c(=NC(=O)c2sc3ccccc3c2Cl)sc2cc(S(N)(=O)=O)ccc21 | 12% | 6 | ? | -18% | 25µM*
CN(C)c1ccc(/C=C2\C=Nc3ccccc32)cc1 | . | . | . | . | -12%
O=C(O)c1cccc(N2C(=O)c3cc([N+](=O)[O-])cc4cc([N+](=O)[O-])cc(c34)C2=O)c1 | 32µM* | 11 | ? | 3% | -2%
CSC1=NC(NCCCO)c2c(sc3c2CC(C)(C)OC3)N1 (stereo not given) | -5% | 4 | -1% | -2% | 11µM*
CCN(C(=O)COC(=O)Cc1coc2cc(C)ccc12)c1c(N)n(Cc2ccccc2)c(=O)[nH]c1=O | . | . | . | 5% | -1%
Cc1ccc(S(=O)(=O)Nc2ccccc2C(=O)Nc2ccc(S(=O)(=O)Nc3nccc(C)n3)cc2)cc1 | 3% | 9 | 12% | -7% | 13µM*
O=c1[nH]c2ccc(S(=O)(=O)N3CCN(Cc4ccccc4)CC3)cc2[nH]c1=O | 5% | -2 | 10% | -11% | 28µM*
COc1ccc(-c2nc3ccccc3nc2-c2ccccc2)cc1 | -1% | -5 | 0% | -6% | .
O=c1oc(-c2ccc(C(F)(F)F)cc2)nn1Cc1cc(Cl)ccc1O | . | 5 | -27% | . | .
CCCc1cc(N2CCCC2)n2nc(C)c(-c3ccccc3)c2n1 | 1% | 1 | -4% | 0% | 32µM*
COc1ccc(CCn2c3c(c(=O)[nH]c2=S)CN(Cc2ccccc2)CN3)cc1OC | . | . | . | . | -3%
COc1ccc(-c2c(-c3ccccc3OC)sc3ccccc23)cc1OC | -3% | 3 | 15% | . | 28µM*
CCOC(=O)CCc1c(C)c2ccc(OCC)c(C)c2oc1=O | 6% | 2 | 1% | 3% | 32µM*
COc1cccc(-c2sc3cc(OC)c(OC)cc3c2-c2ccc(OCCN3CCCCC3)cc2)c1 | . | . | . | -5% | 28µM*
Cc1ccc(Cn2cc(C(=O)c3ccc4c(c3)OCO4)c(=O)c3cc(C)ccc32)cc1 | . | . | . | . | -2%
COC(=O)C[C@H]1c2ccccc2C2=C(C[C@@H](C)[C@H]3C(=O)N(c4ccccc4)C(=O)[C@@H]23)N1C(=O)OC | . | 1[11.7 µM] | -3%[11.7 µM] | . | .
Cc1cccn2cc(CNC(=O)CC3CCCC3)nc12 | 0% | 1 | -11% | -11% | 32µM*
Cc1cc(C)cc(C(=O)Nc2c(C(=O)Nc3ccccc3F)oc3ccccc23)c1 | . | . | . | . | 13µM*
CC1=C(C#N)C(C)C2=C(CC(C)(C)CC2=O)N1 (stereo not given) | 3% | 3 | -10% | 1% | 18µM*
COc1ccc(OC)c2c(C)cc(N3CCN(C(=O)c4ccc(C)cc4)CC3)nc12 | 1% | 0 | -15% | -2% | .
CCOC(=O)c1[nH]c2ccc(F)cc2c1NC(=O)C(C)N1CCc2cc(OC)c(OC)cc2C1 (stereo not given) | 0% | 0 | 0% | 7% | 20µM*
CCc1ccc2occ(CC(=O)Nc3c(C(=O)Nc4ccc(Cl)cc4)oc4ccccc34)c2c1 | . | . | . | . | 16µM*
COc1ccccc1N1C(=O)c2ccccc2NC1c1ccncc1 (stereo not given) | 2% | 0 | -2% | 3% | ?
COc1cc(/C=C/c2ccnc3ccccc23)ccc1N(C)C | . | . | . | . | 0%
CN(C)c1oc(-c2ccccc2Cl)nc1C#N | 7% | 3 | -12% | -5% | 14µM*
O=C(CC1SC(N2CCCC2)=NC1=O)Nc1ccc(C(=O)N2CCN(c3cccc(Cl)c3)CC2)cc1 (stereo not given) | . | . | . | 1% | 32µM*
N#Cc1c(/N=C/c2ccccc2)oc(-c2ccccc2)c1-c1ccccc1 | 14% | 1 | 30% | 17% | 35µM*
CCOc1ccc(S(=O)(=O)NCc2ccc(C)cc2)c2cccnc12 | -4% | 0 | -2% | -8% | 32µM*
CC(=O)Nc1ccc(C(=O)Nc2ccc(S(=O)(=O)Nc3nccc(C)n3)cc2)cc1 | -1% | -2 | 4% | 8% | 0%
